Compound activity deposited in PubChem by Sanford-Burnham Center for Chemical Genomics.
Peg3 prom inh: Peg3 promoter activity inhibition; 360,000 tested, 1.7% active; HeLa PEG-Prom luciferase reporter, luminescence, overnight; inhibition, % at 20 µM; AID 588405;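 active = inhibition of at least 50% at 20 µM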
TWEAK Fn14 block: TWEAK-Fn14 signaling inhibition; TWEAK-stimulated Fn14 reporter cells, luciferase luminescence, 8 h; AID 1159606; inhibition, % at 10 µM; 360,000 tested, 2% active; in the data active = inhibition above about 50%
TROY signal inh: blocks TROY-dependent signaling in reporter cells | AID 1347056 | 360,000 tested, 0.98% active | Q293 LMP1-TROYcd NF-kB luciferase reporter, 4 h | inhibition, % at 10 µM;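 active = compounds whose plate-normalised and pattern-corrected inhibition of the luciferase reporter signal at the single screening dose is 50% or more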
HIF-2a inh: HIF-2a inhibition; 786-0 RCC cells HIF-2a reporter, luciferase luminescence, overnight; 360,000 tested, 0.72% active; inhibition, % at 18.8 µM;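 active = inhibition of the luminescence signal of 40% or more relative to plate controls, in a single-dose primary screen at 18.75 µM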
KKLEB cytotox: reduces viability of KKLEB cystic fibrosis airway cells. KKLEB CF airway cells viability, ATPlite luminescence, overnight; stronger effect = lower value; cells stimulated with P. aeruginosa culture filtrate. 360,000 tested, 0.36% active. activity change (cytotoxicity), % at 5 µM;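 active = corrected activity change at or below -50% at 5 µM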
CF NFkB inh: inhibitors of cystic fibrosis induced NF-kB; KKLEB NF-kB-GFP reporter, PAF-induced, GFP fluorescence overnight; inhibition, % at 5 µM; 360,000 tested, 0.86% active; AID 588850;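 active = at least 50% inhibition at 5 µM, scaled per plate between neutral and stimulator controls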;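 note: PAF is a Pseudomonas aeruginosa culture filtrate used as stimulus; plate controls were PAF-stimulated DMSO wells for no effect and unstimulated DMSO wells for full effect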
Mdm2-MdmX confirm: confirmation of inhibitors of human Mdm2/MdmX interaction, set 2 | inhibition, % at 8 µM | SaOS-2 split-luciferase Mdm2/MdmX complementation, luminescence | 740 tested, 99% active | shares compounds with HIF-2a inh;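 active = mean inhibition of the luminescence signal across two replicates at or above 26 percent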
HIF-2a conf: HIF-2a inhibition, single concentration confirmation. shares compounds with HIF-2a inh. 786-0 RCC cells, HIF-2a luciferase reporter luminescence, overnight. inhibition, % at 18.8 µM. 1,800 tested, 56% active. AID 651580;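 active = mean inhibition across four replicates of at least 40 percent at the single tested concentration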
HIF-1a cs: inhibits HIF-1a reporter, a counter-screen for HIF-2a inhibitors | 1,800 tested, 72% active | inhibition, % at 18.8 µM | shares compounds with HIF-2a inh | MiaPaCa-2 HIF-1a luciferase reporter, desferoxamine, overnight;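 active = mean inhibition of the reporter signal across four replicates at the single tested dose of 50% or more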
Numbers without * were called inactive; . = not tested or not shown. An excerpt weighted towards active compounds, which were near 4% of everything screened.

SMILES	Peg3 prom inh	TWEAK Fn14 block	TROY signal inh	HIF-2a inh	KKLEB cytotox	CF NFkB inh	HIF-2a conf	HIF-1a cs	others
CC(=NNc1nc2ccccc2s1)c1ncccn1	-36	31	-8	-172	-8	-26	.	.
O=C1c2ccccc2C(=O)N1CCCCN(C(=O)c1ccco1)c1ccc(Cl)cc1	20	-20	4	17	-4	-2	.	.
Cc1cc(C)c(C)c(S(=O)(=O)ON2C(=O)c3ccccc3C2=O)c1C	89*	3	6	56*	-53*	69*	50*	8
CC[C@@H](C)[C@H](CNC)NC[C@@H](Cc1cccc2ccccc12)NCCc1cccc(C(F)(F)F)c1	103*	-56	-9	15	-48	29	.	.	Mdm2-MdmX confirm=103*
CCOC(=O)c1ccc(Nc2nc(N)c3cc(OC)c(OC)cc3n2)cc1	47	-10	-54	-44	-13	-37	.	.	Mdm2-MdmX confirm=61*
Clc1ccccc1-c1ccc2ncnc(NCc3ccc4c(c3)OCO4)c2c1	20	-7	10	0	-24	18	.	.
Cc1onc(-c2c(F)cccc2Cl)c1C(=O)N(C)CCc1ccccn1	18	8	-6	7	-1	-12	.	.
Cc1cc(C(C)(C)C)ccc1OCCOCCN1CCCC1	15	13	6	11	4	-4	.	.
Cc1oc(-c2cccc(Cl)c2)nc1CN1CCC(C(=O)NCCCN2CC(C)CC(C)C2)CC1 (stereo not drawn)	92*	-51	-20	1	-3	-6	.	.	Mdm2-MdmX confirm=103*
c1ccc(Cc2nnc3sc(C4COc5ccccc5O4)nn23)cc1 (stereo not drawn)	-13	-10	-22	-37	-2	14	.	.
Cc1ccc(NC(=O)c2ccc(Cl)c(N3C(=O)C=CC3=O)c2)cc1	101*	-13	-54	49*	-1	28	25	-34
COc1ccccc1CNS(=O)(=O)c1cc(CN2C(=O)c3cccnc3C2=O)ccc1OC	13	-2	7	11	9	12	.	.
COc1ccc(NC(=S)NC(NC(=O)/C=C/c2ccccc2)C(Cl)(Cl)Cl)cc1 (stereo not drawn)	53*	17	43	66*	-3	3	8	30
O=C1C(Nc2ccccc2)=C(NS(=O)(=O)c2ccccc2)C(=O)c2ccccc21	2	12	-21	-4	14	31	.	.
O=C(Nc1ccccc1C(=O)NCc1ccco1)Nc1cccc2ccccc12	-2	33	9	54*	2	5	6	33
C#CC(=O)CC1(CN(Cc2ccccc2)C(=O)OC(C)(C)C)CCCCC1	60*	11	-9	44*	-104*	84*	2	19
O=C(C#Cc1ccccc1)c1cccc([N+](=O)[O-])c1	106*	48	17	46*	-17	59*	11	86*
O=C(NNc1c2ccccc2nc2ccccc12)c1ccc(O)cc1O	-15	-35	-37	-50	-5	-125	.	.
Cc1nn(-c2cc(N3CCCCCC3)ccc2[N+](=O)[O-])c(=O)c2ccccc12	8	2	-19	4	-8	5	.	.
Cc1ccccc1N1CC(=O)N(c2ccccc2C)CC1=O	16	-13	-6	16	0	1	.	.
O=C(CCc1ccc(O)cc1)c1c(O)cc(O)cc1O	1	-3	-31	-16	18	8	.	.
CC(=O)C1CCC2C3CCC4=CC(=O)CCC4(C)C3(Br)C(=O)CC12C (stereo not drawn)	12	2	4	-3	4	0	.	.
NS(=O)(=O)c1ccc(Oc2ccc(S(N)(=O)=O)cc2)cc1	8	1	-16	11	2	-13	.	.
O=C1C=CC(=O)N1c1ccc2c(c1)C(NC(=O)C(F)(F)F)c1ccccc1-2 (stereo not drawn)	102*	16	-1	46*	-9	40	11	17
